Compounds without any hit were thinned out: in the full panel of roughly 83,000, 20% have a hit.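 Plates (96-well) were seeded with cells, treated with compound at one concentration, and incubated for 48 hours before percent growth was determined.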 Unmarked numbers belong to inactive results. The source made the active and inactive calls. The calls were made as follows: active = growth percent below 10; inactive = the rest.
Assays:
Test in all cases: NCI-60 one-dose screen, 48 h (100 = growth as untreated, 0 = no growth, -100 = all killed)
[1] = system: NCI-H522 lung; settings: 10 µM unless noted
[2] = system: COLO 205 colon; settings: 10 µM
[3] = system: MALME-3M melanoma; settings: 10 µM unless noted
[4] = system: SF-295 CNS; settings: 10 µM unless noted
[5] = system: LOX IMVI melanoma; settings: 10 µM unless noted
[6] = system: SK-MEL-28 melanoma; settings: 10 µM unless noted
[7] = system: SN12C renal; settings: 10 µM unless noted
[8] = system: TK-10 renal; settings: 10 µM unless noted
[9] = system: CAKI-1 renal; settings: 10 µM unless noted
[10] = system: CCRF-CEM leukemia; settings: 10 µM unless noted
[11] = system: SR leukemia; settings: 10 µM
[12] = system: OVCAR-4 ovarian; settings: 10 µM unless noted
[13] = system: BT-549 breast; settings: 10 µM
[14] = system: HCC-2998 colon; settings: 10 µM unless noted
[15] = system: RPMI-8226 leukemia; settings: 10 µM unless noted
[16] = system: IGROV1 ovarian; settings: 10 µM
[17] = system: SNB-19 CNS; settings: 10 µM unless noted
[18] = system: EKVX NSCLC; settings: 10 µM unless noted

Row | SMILES | growth [1] [%] | growth [2] [%] | growth [3] [%] | growth [4] [%] | growth [5] [%] | growth [6] [%] | growth [7] [%] | growth [8] [%] | growth [9] [%] | growth [10] | growth [11] | growth [12] [%] | growth [13] [%] | growth [14] [%] | growth [15] | growth [16] [%] | growth [17] [%] | growth [18] [%]
1 | O=CC(Br)C(Br)c1ccccc1 (configuration not stated) | 98 | 123 | 82.6 | 97.9 | 56.2 | 93.7 | 86.7 | 106 | 92.9 | -1.8% (active) | 16.1% | 104 | 99.7 | 106 |  |  |  | 
2 | C1CNC2CCCC2C1 (configuration not stated) | 91.7 | 102 | 99.4 | 104 | 101 | 111 | 111 | 103 | 103 |  |  | 102 | 102 | 107 | 101% | 117 |  | 
3 | CCN(CC)c1ccc(C=C2C(=O)NC(=S)NC2=O)cc1 | 86.5 | 104 | 123 | 99.3 |  | 103 | 91.8 | 108 | 91.8 |  | -50.8% (active) | 90.9 |  | 96.8 | -18.9% (active) | 100 | 88.9 | 99.5
4 | C=CCN1C(=O)C(CC)(CCC(C)C)C(=O)NC1=S (configuration not stated) |  | 108 | 96.1 | 88.7 | 109 |  |  | 115 | 97.7 | 86.3% | 103% | 106 | 106 | 124 | 95.1% | 108 | 100 | 
